According to ChEMBL document CHEMBL3988442, “University of Dundee, Small-Polar-MMV Screening Library” (2021):
About 13,000 (27%) of roughly 48,000 compounds showed an effect of 50% or more. Some of the results follow.

Each molecule was assayed on Wolbachia pipientis (assay: Anti-Wolbachia Cell-Based Screen). Conditions: 5 µM.
Type: functional
Set-up: scale not given: in the data most compounds retested in dose-response had high values

Compound | Percent Effect
O=C(NC1CCCC1)c1n[nH]c2c1CNCC2 | -11.08%
Cc1nc2cc(=O)[nH]n2c(C)c1CC(=O)Nc1cnn(C(C)(C)C)c1 | -8.028%
Cc1ncc(C(=O)N2C[C@H](CO)C[C@H](CN3CCOCC3)C2)c(=O)[nH]1 | -13.12%
COc1cc(-c2cc(OC)c(OC)c(OC)c2)ncn1 | 111%
CCn1cc(C(=O)NCc2csc(Br)c2)cn1 | -5.042%
Cc1ccc(C(=O)O)cc1-c1cccc(C(C)N(C)C)c1 (stereo not drawn) | -7.98%
O=C(O)C(F)(F)F.c1ccc(N2CCOC3(CCCN(c4nncs4)C3)C2)nc1 (stereo not drawn) | -13.18%
CC(C)(C)C(=O)Cn1nc(C2CC2)cc(C(F)(F)F)c1=O | 3.486%
COc1ccc(-c2nc(CN3CCOCS3(=O)=O)c(C)o2)cc1 | 1.396%
CC(C)(C)n1nc(C(=O)NC2CCN(CC(N)=O)CC2)cc1C1CC1 | 128.2%
C[C@@H](NC(=O)c1cccs1)c1onc(-c2cccnc2)c1C(=O)O.Cl | -7.123%
CCN(CC)S(=O)(=O)c1ccc(CCC(=O)NCc2cc(C)on2)cc1 | 7.778%
CNCCNc1nccc(-c2cn(C)nc2C)n1 | 0.09563%
COc1ccccc1-c1cc(C(=O)N(C)C)nc2c1cnn2C | 124.6%
COc1ccccc1CNCc1nn(-c2ccccc2)c2c1CCC2 | -29.63%
CCN(Cc1ccccc1)C(=O)CCN1CC(O)C1 | 89.96%
OCC1(O)CCCN(Cc2ccccc2OCCc2ccccc2)CC1 (stereo not drawn) | 13.11%
Cc1nc(C)n(CC2CCCN(CCCc3ccccc3)C2)n1 (stereo not drawn) | 82.12%
Cc1nc(C)n(CC2CCCN2CCCOc2ccc(F)cc2)n1 (stereo not drawn) | 2.053%
COc1c(C2CCCN2C(=O)c2cccnc2N(C)C)c(C)nn1C (stereo not drawn) | 107.7%
c1cc(CN2CCOC[C@H]2c2nc(-c3ccncc3)c[nH]2)ccn1 | -7.2%
Cc1noc(C)c1-c1nc(C2CCCN(C(=O)CN)C2)ccc1CO (stereo not drawn) | 107.5%
COCCn1ccnc1C1CCCN(C(=O)c2cc(F)cc(F)c2)C1 (stereo not drawn) | 83.8%

Compound | Percent Effect
COc1cccc2c1OCC(C(=O)NCCn1nc(C)c(Cl)c1C)C2 (stereo not drawn) | -38.77%
O=C(CCCn1cncn1)NC1(c2ccc(Cl)cc2)CCC1 | -16.99%
COCc1nc(CN2CC(C)(c3ccccc3)CCC2=O)no1 (stereo not drawn) | 5.849%
CC(C)n1cc(CN2CCCN(C(=O)CN3CCCC3=O)CC2)cn1 | 122.9%
CC(C)NC(=O)c1ccc2c(c1)C(c1nc[nH]n1)CN2S(C)(=O)=O (stereo not drawn) | 2.921%
CCN1CCCC(c2nc(O)c3cc(C)ccc3n2)C1 (stereo not drawn) | 115.3%
Cc1ccccc1C1CCCN(C(=O)c2c[nH]c(=O)c(Cl)c2)C1 (stereo not drawn) | 0.979%
O=C(NCCn1ccnc1)c1cccc(Br)c1 | 8.46%
O=C(NCc1cccnc1)NCC(O)c1cccc(C(F)(F)F)c1 (stereo not drawn) | -14.42%
CC(C)c1cc(C(=O)NCCn2nnc3ccccc32)no1 | -3.58%
Cc1cc(NCCNc2ncccc2C)n2nc(C)cc2n1 | 109.3%
CC(C)Nc1nc(N2CCCC2)nc2c1CN(c1ncc(F)cn1)CC2 | 118.9%
COCCN(Cc1ccc(F)cc1Cl)C(=O)c1ccccn1 | -0.554%
CCN1CCC2(CC1)CN(C(=O)c1cccnc1)c1ccc(Cl)cc12.O=C(O)C(F)(F)F.O=C(O)C(F)(F)F | 116.9%
NC(=O)[C@@H]1Cc2ccccc2CN1S(=O)(=O)N1CCCCCC1 | 103%
Cc1cnc(-c2nc(-c3cccc(CN4CCOCC4)c3)no2)cn1 | 4.673%
COCCN1CCN(CCCS(=O)(=O)c2ccccc2)CC1C (stereo not drawn) | 8.957%
O=C(O)C(=O)O.c1csc(CN2CC(c3nc(-c4cnccn4)no3)C2)c1 | 14.88%
O=C(NCC(O)c1cccs1)c1sccc1OC(F)F (stereo not drawn) | 2.411%
O=C(O)C(F)(F)F.O=C(c1ccoc1)N1CCC2(CCC(=O)N2Cc2ccncc2)CC1 | 2.988%
CCN(CCC(=O)OC)C(=O)c1cc(F)cc2[nH]cnc12 | -3.962%
Cc1ccc(-c2nc(CN3CCc4nn(C)c(=O)cc4C3)no2)cc1 | -3.521%
Cc1nc(NCc2nnc(C)n2C)c2c(CC(C)C)csc2n1 | 119.2%

Compound | Percent Effect
CCOCCC(=O)N1CCCN(c2ccccc2C)CC1 | 0.9002%
Cc1cc(CNC(=O)CCN2CCN(c3ccccn3)CC2)c(C)o1 | -14.14%
O=C(c1ccc(Br)s1)N1CCN(Cc2ccc(OC(F)(F)F)cc2)CC1 | -12.95%
O=C(Cc1ccc2c(c1)OCC2)Nc1nn[nH]n1 | 216.7%
COCc1cnc2n1CCN(S(=O)(=O)c1c(C)nn(C)c1C)C2C (stereo not drawn) | -6.968%
CC(C)N1CCC(C(=O)N2CCN(c3cccc(C(=O)O)c3)CC2)CC1 | 106.6%
CC(=O)N1[C@H](Cn2cncn2)C[C@@H]2CN(Cc3cccnc3)CC[C@@H]21.O=C(O)C(F)(F)F.O=C(O)C(F)(F)F | -6.622%
CCOc1ncccc1C(=O)N(C)C1CCN(c2ccccn2)CC1 | 144.5%
O=C(NC1(C(=O)NCC2CC2)CCCC1)C1Cc2cc(F)ccc2O1 (stereo not drawn) | -11.6%
N#CC(NC(=O)CCCOc1cccnc1)c1ccccc1Cl (stereo not drawn) | 111.5%
Cc1nc(NC(=O)CCOCC(F)(F)F)ccc1Br | 7.301%
COCCNC(=O)C(C)S(=O)(=O)c1ccc(OC)cc1 (stereo not drawn) | -5.557%
CN(C)c1ncc2c(n1)CCCC2NC(=O)c1ccsc1 (stereo not drawn) | -6.116%
CCOCc1nn(CC2CC2)c2c1CN(C(=O)c1ccno1)CC2 | 13.02%
CC[C@@H](CO)NC(=O)c1coc(COc2ccc3sc(C)nc3c2)n1 | -14.59%
Cc1cc(C)n(C2CN(CC(O)Cn3cccn3)C2)n1 (stereo not drawn) | -3.488%
Cn1cc(C(=O)Nc2cccc(F)c2)ccc1=O | 0.158%
Cc1occc1C(=O)N1C[C@@H]2CN(S(C)(=O)=O)CCO[C@@H]2C1 | -6.506%
CNc1cc(C2CN(Cc3cccnc3NC)CCO2)nc(C)n1 (stereo not drawn) | 96.43%
O=C(NCCC1CCCCO1)c1cc(COc2cncc(Cl)c2)on1 (stereo not drawn) | -5.256%
O=C(NCc1ccccc1CN1CCC(O)CC1)Nc1cccnc1 | -0.5671%
Cn1cc(C(C)(O)CNc2ccc(C(F)(F)F)cn2)cn1 (stereo not drawn) | -6.245%
COCc1nn(C(C)C)c2c1CCN(Cc1ccc(C)s1)C2.O=C(O)C(F)(F)F | 2.652%

Compound | Percent Effect
CC(C)Cc1cc(NC(=O)c2ccncc2)n(C)n1 | 97.89%
CN1CCCN(C(=O)c2cnsn2)c2cc(Cl)ccc21 | 103.8%
CNC(=O)C1CCN(Cc2nc(-c3ccc(SC)cc3)oc2C)C1 (stereo not drawn) | 1.342%
CC(=O)N1CC(=O)N(c2ccccc2)CC12CCN(Cc1ccoc1)C2.O=C(O)C(F)(F)F (stereo not drawn) | 103.1%
CCOc1ccc(CN(C)C(=O)c2nc(N3CCCC3)ncc2Cl)cc1 | 16.2%
O=C(Cc1cc(-c2ccc3c(c2)OCO3)on1)NC1CCCC1 | -5.202%
CC(=O)c1cccc(NC(=O)Cn2nc(-c3cccs3)oc2=O)c1 | 114.8%
CC(C)OCCOCc1cccc(NC(=O)NCc2ccccn2)c1 | 14.04%
O=C1CN(C(=O)C2CCCCC2)CC(O)CN1Cc1ccc(Cl)cc1 (stereo not drawn) | 110.4%
CN(C)CCN(Cc1ccc(Cl)cc1)C(=O)c1cnccn1 | -5.634%
CCOc1ccc(NC2CCN(C3CC3)C2=O)cn1 (stereo not drawn) | -7.266%
CCc1noc(CN2CCC(C(=O)Nc3cnn(CC)c3)CC2)n1 | 82.9%
O=C(NS(=O)(=O)c1cc(Cl)sc1Cl)c1cccc2c1OCCO2 | -19.53%
Cn1cc(C#N)cc1C(=O)N1CCC2(CCCN(CC3CCC3)C2=O)C1 (stereo not drawn) | -29.9%
CCCN1CCC(Cc2nn3c(C(C)C)nnc3s2)CC1 | -24.84%
CS(=O)(=O)N1C[C@@H]2CC[C@H](C1)N(Cc1cscn1)C2=O | -6.714%
CCN(C(=O)CN1CCC(c2ccccc2)C1)C1CC1 (stereo not drawn) | 4.674%
O=C(NCCCN1CCOCC1)c1cc(-c2ccco2)[nH]n1 | 0.6677%
O=C(Cc1cccc(O)c1)N1CCCC(O)(CN2CCOCC2)CC1 (stereo not drawn) | 193.2%
Cc1nn(C)c(Cl)c1C1CCCN1Cc1ccccn1 (stereo not drawn) | 85.99%
Cc1nccn1-c1ccc(NC(=O)C2CCCN2CC2CC2)cc1 (stereo not drawn) | 11.95%
CCN1CCC(NC(=O)CN2CCCCC2Cn2cccn2)CC1 (stereo not drawn) | 8.022%
Cc1c(C(=O)N2CCC2(C)C)nnn1-c1cccc2cnccc12 | 16.96%

Compound | Percent Effect
Cc1ccc(S(=O)(=O)NC(=O)c2cc(S(C)(=O)=O)ccc2C)s1 | 12.42%
Cc1nc(C)n(CC2CN(CCc3ccccc3Cl)CCO2)n1 (stereo not drawn) | -35.87%
CSC(CNS(N)(=O)=O)c1cccc(Cl)c1 (stereo not drawn) | -15.56%
COC(=O)C1(NCc2nc(C)c(C)o2)CCC(C)CC1 (stereo not drawn) | -8.144%
CN(CCc1ccncc1)C(=O)C1CSCN1C(=O)C(C)(C)C (stereo not drawn) | -12.64%
Cc1occc1C(=O)N1CCC(C(O)c2ccc(Cl)cc2)CC1 (stereo not drawn) | -7.182%
COc1cc2nc(NCc3cc(C)on3)nc(N)c2cc1OC | -8.416%
COCC(=O)N1CCN(C)CC(Cc2cc(N(C)C)ncn2)C1 (stereo not drawn) | 95.35%
Cn1c(=O)oc2ccc(Nc3ncc(C#N)cc3Cl)cc21 | -1.266%
CCCc1nnc(NC(C)c2ccc(F)cc2)o1 (stereo not drawn) | -29.12%
CC1c2cc(F)ccc2CCN1CCCS(=O)(=O)C(C)C (stereo not drawn) | -15.92%
CCn1nc(C)c(CN(CCCN(C)C)Cc2ccccn2)c1C | 80.15%
CC(C)(C)c1nnc(NCc2ccc(F)cc2)o1 | -7.164%
CC(NCCn1cccn1)c1ccc(F)cc1F (stereo not drawn) | 14.02%
CCc1nc(C2CCCN(c3nccc(N4CCCC4)n3)C2)no1 (stereo not drawn) | -11.44%
Cc1cc(CCC(=O)N(C)C)nc(C2CCCCN2)n1.Cl.Cl (stereo not drawn) | 123.4%
Cc1ccn(-c2cncc(C(N)=O)c2)n1 | -45.7%
Cc1cc(NC(=O)N2CCN(C)CC2C)n(Cc2ccccc2)n1 (stereo not drawn) | -3.69%
CCCN(CC1COc2ccccc2O1)C(=O)CCN1C(=O)CCC1=O (stereo not drawn) | 23.62%
CC[C@@]1(O)CCN(C(=O)CCSCc2ccc(F)cc2)C[C@H]1O | 8.229%
Cc1c[nH]c(CN(C)C(=O)c2ccc(CSc3nnc[nH]3)o2)n1 | -3.87%
